High-throughput results as filed in PubChem BioAssay.
Pf Dd2 growth = blocks growth of Plasmodium falciparum Dd2 parasites; P. falciparum Dd2 growth, SYBR Green, 72 h; active compounds read low; activity change, % at 10 µM; hit rate 2.3% among 94,000; AID 1159554; in the data active = activity change below about -80%; inconclusive = no clear call, values can overlap the other calls
C diff HTS = inhibitors of Clostridium difficile growth; Clostridium difficile clinical isolate growth, OD600, 24 h; active compounds read low; growth activity, negative = inhibition, % at 16 µg/mL (by protocol); hit rate 0.25% among 86,000; AID 1259249;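 active = mean growth activity at or below -80% and every replicate also at or below -80%; inconclusive = mean at or below -80% but some replicate above -80%; inactive = mean growth activity above -80%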
T cruzi growth-1 = inhibitors of T. cruzi proliferation | inhibition, % at 8.34 µM | AID 624255 | hit rate 5.9% among 77,000 | T. cruzi beta-gal in NIH3T3, GalScreen luminescence, 90 h;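 active = mean inhibition above about 93%, with at least 55% of replicates each passing it, limit read from the data, passing the limit was not always enough; inconclusive = only one of those two conditions holds; inactive = neither condition holds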
T cruzi growth-2 = Trypanosoma cruzi proliferation inhibition. shares compounds with T cruzi growth-1. T. cruzi beta-gal in NIH3T3, GalScreen luminescence, 90 h. inhibition, % at 8.35 µM. hit rate 72% among 5,600. AID 651739;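 active = mean replicate inhibition above about 95% and at least 55% of replicates individually reaching it, limit read from the data; inconclusive = only one of the two criteria is met; inactive = neither criterion is met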
T cruzi growth-3 = blocks T. cruzi growth in NIH3T3 host cells; shares compounds with T cruzi growth-1; T. cruzi beta-gal in NIH3T3, GalScreen luminescence, 90 h; inhibition, % at 2.09 µM; hit rate 21% among 5,600;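 active = mean inhibition above about 95%, with at least 55% of replicates also reaching it, limit read from the data; inconclusive = meets just one of the two conditions; inactive = meets neither condition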
3T3 cytotox = kills mouse NIH/3T3 fibroblasts. hit rate 14% among 5,600. NIH/3T3 viability, CellTiter-Glo ATP luminescence, 90 h. AID 651742. cytotoxicity (signal decrease), % at 8.35 µM. shares compounds with T cruzi growth-1;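 active = mean signal decrease across replicates above about 35% based on untreated-well scatter, with enough replicates individually passing, limit read from the data; inconclusive = no rule stated though some were filed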
3T3 cytotox 2 = cytotoxicity in mouse NIH/3T3 fibroblasts; inhibition, % at 24.9 µM; hit rate 56% among 5,600; NIH/3T3 viability, CellTiter-Glo ATP luminescence, 90 h; shares compounds with T cruzi growth-1;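 active = mean loss of cell viability signal at or above a set limit, and enough replicates individually reaching it; inconclusive = meets only the mean limit or only the replicate share; inactive = meets neither condition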
Large screens that a line does not name were inactive (follow-up assays come after a bar, where shown). The list is not random: actives were taken first. Their share in the collection is about 6.8%.

C[C@@H]1CCCCO[C@H](CN(C)Cc2ccc(C(=O)O)cc2)[C@@H](C)CN([C@@H](C)CO)C(=O)c2cc(N(C)C)ccc2O1	none
CCC(=O)N1CC2(C1)[C@H](c1ccc(-c3cccc(OC)c3)cc1)[C@H](CO)N2C(C)=O	none (no result: T cruzi growth-1)
Cc1cccc(-c2ccc([C@@H]3[C@@H](CO)N4CCCCN(S(=O)(=O)c5cn(C)cn5)C[C@@H]34)cc2)c1	T cruzi growth-1 inconclusive | T cruzi growth-2 inactive | T cruzi growth-3 inactive | 3T3 cytotox inactive | 3T3 cytotox 2 82
O=C(C[C@@H]1CC[C@H]2[C@@H](COC[C@@H](O)CN2C(=O)c2cccnc2)O1)NC1Cc2ccccc2C1	none
CCN1[C@@H]2Cn3c(ccc(C4=CCCC4)c3=O)[C@H]1[C@@H](C(=O)NCc1ccccn1)[C@@H]2CO	T cruzi growth-1 99 | T cruzi growth-2 inactive | T cruzi growth-3 inactive | 3T3 cytotox inactive | 3T3 cytotox 2 inactive
CC(C)NC(=O)Nc1cccc2c1O[C@@H](CN(C)Cc1ccc(C(=O)Nc3ccccc3N)cc1)[C@@H](C)CN([C@H](C)CO)C2=O	none (no result: T cruzi growth-1)
COc1ccc(CN(C)C[C@H]2OCCCC[C@@H](C)Oc3ccc(NS(=O)(=O)c4ccc(OC)cc4)cc3C(=O)N([C@H](C)CO)C[C@@H]2C)cc1	none
O=C(NC1CCCC1)[C@@H]1[C@@H](CO)[C@@H]2Cn3c(ccc(-c4ccncc4)c3=O)[C@@H]2N1CC1CC1	none (no result: Pf Dd2 growth)
Cc1noc(C)c1NC(=O)Nc1ccc2c(c1)C(=O)N([C@H](C)CO)C[C@H](C)[C@H](CN(C)C(=O)Nc1cccc3ccccc13)O2	none (no result: C diff HTS)
C[C@@H]1CN([C@@H](C)CO)C(=O)Cc2cc(NS(=O)(=O)c3cn(C)cn3)ccc2O[C@@H]1CN(C)S(C)(=O)=O	none
C[C@H](CO)N1C[C@H](C)[C@@H](CN(C)C(=O)CN(C)C)Oc2cc(C#CCC3CCCC3)ccc2S1(=O)=O	none
CN1C(=O)c2cc(NC(=O)c3ccc(F)c(F)c3)ccc2OC[C@@H]2O[C@@H](CC(=O)N[C@@H]3CCN(Cc4ccccc4)C3)CC[C@@H]21	T cruzi growth-1 112 (no result: Pf Dd2 growth) | T cruzi growth-2 102 | T cruzi growth-3 inactive | 3T3 cytotox inactive | 3T3 cytotox 2 39
O=C(NCC[C@@H]1CC[C@@H](NS(=O)(=O)c2cccc(F)c2)[C@H](CO)O1)C1CCCCC1	none (no result: T cruzi growth-1)
COc1ccc(NC(=O)Nc2cccc3c2O[C@@H](CN(C)Cc2ccc(C(=O)Nc4ccccc4N)cc2)[C@H](C)CN([C@H](C)CO)C3=O)cc1	T cruzi growth-1 inconclusive | T cruzi growth-2 inactive | T cruzi growth-3 inactive | 3T3 cytotox inactive | 3T3 cytotox 2 65
COc1ccc(CN(C)C[C@H]2OCCCC[C@@H](C)Oc3ccc(NC(=O)Nc4c(C)noc4C)cc3C(=O)N([C@@H](C)CO)C[C@H]2C)cc1	none
Cc1noc(C)c1S(=O)(=O)N(C)C[C@H]1OCCCC[C@H](C)Oc2ccc(NC(=O)c3ccccc3)cc2C(=O)N([C@H](C)CO)C[C@H]1C	none
C[C@H](CO)N1C[C@H](C)[C@H](CN(C)Cc2ccc(Oc3ccccc3)cc2)Oc2c(NC(=O)Nc3ccc(C(F)(F)F)cc3)cccc2C1=O	T cruzi growth-1 122 | T cruzi growth-2 103 | T cruzi growth-3 108 | 3T3 cytotox inactive | 3T3 cytotox 2 106
CCCC(=O)N1CCC2(CC1)CN(S(C)(=O)=O)[C@H](CO)c1c2c2ccc(OC)cc2n1C	none (no result: T cruzi growth-1)
COc1ccc(S(=O)(=O)Nc2cccc3c2O[C@@H](CN(C)Cc2ccc(C(=O)Nc4ccccc4N)cc2)[C@@H](C)CN([C@@H](C)CO)C3=O)cc1	T cruzi growth-1 inconclusive | T cruzi growth-2 inactive | T cruzi growth-3 inactive | 3T3 cytotox inactive | 3T3 cytotox 2 37
CC(C)CC#Cc1ccc2c(c1)O[C@@H](CN(C)C(=O)C1CCC1)[C@H](C)CN([C@@H](C)CO)S2(=O)=O	T cruzi growth-1 106 | T cruzi growth-2 97 | T cruzi growth-3 104 | 3T3 cytotox inactive | 3T3 cytotox 2 42
CNC[C@@H]1Oc2ccc(NC(=O)Nc3cccc4ccccc34)cc2CC(=O)N([C@@H](C)CO)C[C@@H]1C	none
CC=Cc1ccc2n(c1=O)C[C@@H]1[C@@H](CO)[C@H](C(=O)NCCCN(C)C)[C@H]2N1C(=O)c1ccccc1 (mixture of isomers)	none (no result: T cruzi growth-1)
C[C@H](CO)N1C[C@H](C)[C@@H](CN(C)Cc2ccccc2)Oc2ccc(NC(=O)Nc3ccc(C(F)(F)F)cc3)cc2C1=O	none
Cc1ccc(S(=O)(=O)N(C)C[C@H]2Oc3ccc(NC(=O)Cc4cn(C)c5ccccc45)cc3C(=O)N([C@H](C)CO)C[C@H]2C)cc1	none
N#C[C@@H]1[C@@H](c2ccc(-c3cccc(F)c3)cc2)[C@@H](CO)N1c1nc(-c2ccccc2)cs1	T cruzi growth-1 98.6 | T cruzi growth-2 110.0 | T cruzi growth-3 98.8 | 3T3 cytotox inactive | 3T3 cytotox 2 inactive
C[C@@H]1CN([C@H](C)CO)C(=O)c2cc(NC(=O)C3CC3)ccc2O[C@@H]1CN(C)S(=O)(=O)c1cn(C)cn1	none (no result: C diff HTS)
CCNC(=O)C[C@H]1CC[C@H]2[C@@H](COc3ccc(NC(=O)Nc4ccccc4OC)cc3C(=O)N2C)O1	none
COc1cccc(S(=O)(=O)Nc2ccc3c(c2)[C@H]2C[C@H](CC(=O)NC4CCCCC4)O[C@H](CO)[C@H]2O3)c1	T cruzi growth-1 124 | T cruzi growth-2 inconclusive | T cruzi growth-3 inactive | 3T3 cytotox inactive | 3T3 cytotox 2 inactive
C[C@H](CO)N1C[C@H](C)[C@H](CN(C)CC2CCCCC2)OCCCC[C@H](C)Oc2ccc(NC(=O)Nc3cccc4ccccc34)cc2C1=O	none
CCC(=O)N(C)C[C@H]1Oc2cc(C#Cc3ccncc3)ccc2S(=O)(=O)N([C@H](C)CO)C[C@H]1C	T cruzi growth-1 107 | T cruzi growth-2 inactive | T cruzi growth-3 inactive | 3T3 cytotox inactive | 3T3 cytotox 2 38
O=C(C[C@H]1CC[C@H]2[C@@H](COC[C@@H](O)CN2CC2CCCCC2)O1)NCc1ccc(F)cc1	none (no result: Pf Dd2 growth)
C[C@H](CO)N1C[C@H](C)[C@@H](CN(C)Cc2cccnc2)OCc2ccccc2-c2c(n(C)c3ccccc23)C1=O	T cruzi growth-1 inconclusive | T cruzi growth-2 inactive | T cruzi growth-3 inactive | 3T3 cytotox inactive | 3T3 cytotox 2 inactive
O=C(Nc1ccccc1Cl)N1C[C@H]2[C@@H](c3ccccc31)[C@H](CO)N2Cc1ccccc1	T cruzi growth-1 100 | T cruzi growth-2 inactive | T cruzi growth-3 inactive | 3T3 cytotox inactive | 3T3 cytotox 2 inactive
COc1ccc(-c2ccc([C@H]3[C@@H](CO)N(C(=O)CN(C)C)[C@H]3C#N)cc2)cc1	T cruzi growth-1 105 | T cruzi growth-2 109 | T cruzi growth-3 inactive | 3T3 cytotox inactive | 3T3 cytotox 2 inconclusive
Cc1noc(C)c1S(=O)(=O)N(C)C[C@@H]1OCCCC[C@@H](C)Oc2ccc(NC(=O)Nc3ccc(F)cc3)cc2C(=O)N([C@H](C)CO)C[C@H]1C	none
COc1ccc2c3c(n(C)c2c1)[C@@H](CO)N(Cc1ccccc1OC)CC31CN(C(=O)C2CC2)C1	none (no result: T cruzi growth-1)
CN(C)C(=O)c1ccc(-c2ccc([C@H]3[C@H]4CN(C(=O)C5CCC5)CCCCN4[C@H]3CO)cc2)cc1	none
COc1ccc(S(=O)(=O)N(C)C[C@H]2Oc3ccc(NC(=O)c4ccncc4)cc3CC(=O)N([C@H](C)CO)C[C@H]2C)cc1	none
COc1ccc(-c2ccc([C@@H]3[C@@H](CO)N(C(=O)c4cccnc4)[C@H]3C#N)cc2)cc1	T cruzi growth-1 96 | T cruzi growth-2 inactive | T cruzi growth-3 inactive | 3T3 cytotox inactive | 3T3 cytotox 2 inactive
